Sequences and labels used below:
T1: RBFOX1 RRM (Homo sapiens, UniProt Q9NWB1 109-208)
T1 sequence: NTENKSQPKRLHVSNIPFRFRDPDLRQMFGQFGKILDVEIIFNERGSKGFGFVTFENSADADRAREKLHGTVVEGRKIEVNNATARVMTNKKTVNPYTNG

B1: AAAUAAA (DNA:RNA)
RNA: GGGAGACCGGAAUUCAGAUUGUCCAAAUAAAUUAAAUCCCGUCGUAGCCACCA
DNA 1: CAATCTGAATTCCGGTCTCCC
DNA 2: TGGTGGCTACGACGGGATT
B2: AAAGAGU (DNA:RNA)
RNA: B1 RNA with U28G, A30G, A31U
DNA 1: CAATCTGAATTCCGGTCTCCC
DNA 2: TGGTGGCTACGACGGGATT
B3: AGUGGCG (DNA:RNA)
RNA: B1 RNA with A26G, A27U, U28G, A29G, A30C, A31G
DNA 1: CAATCTGAATTCCGGTCTCCC
DNA 2: TGGTGGCTACGACGGGATT
B4: CUCUGUC (DNA:RNA)
RNA: B1 RNA with A25C, A26U, A27C, A29G, A30U, A31C
DNA 1: CAATCTGAATTCCGGTCTCCC
DNA 2: TGGTGGCTACGACGGGATT
B5: GUGCGCC (DNA:RNA)
RNA: GGGAGACCGGAAUUCAGAUUGUCCGUGCGCCUUAAAUCCCGUCGUAGCCACCA
DNA 1: CAATCTGAATTCCGGTCTCCC
DNA 2: TGGTGGCTACGACGGGATT
B6: CUUACGG (DNA:RNA)
RNA: B5 RNA with G25C, G27U, C28A, G29C, C30G, C31G
DNA 1: CAATCTGAATTCCGGTCTCCC
DNA 2: TGGTGGCTACGACGGGATT
B7: CUGGGGU (DNA:RNA)
RNA: B5 RNA with G25C, C28G, C30G, C31U
DNA 1: CAATCTGAATTCCGGTCTCCC
DNA 2: TGGTGGCTACGACGGGATT
B8: CGGUUGC (DNA:RNA)
RNA: B5 RNA with G25C, U26G, C28U, G29U, C30G
DNA 1: CAATCTGAATTCCGGTCTCCC
DNA 2: TGGTGGCTACGACGGGATT
B9: UGGUUGC (DNA:RNA)
RNA: B5 RNA with G25U, U26G, C28U, G29U, C30G
DNA 1: CAATCTGAATTCCGGTCTCCC
DNA 2: TGGTGGCTACGACGGGATT
B10: UGGGGUU (DNA:RNA)
RNA: B5 RNA with G25U, U26G, C28G, C30U, C31U
DNA 1: CAATCTGAATTCCGGTCTCCC
DNA 2: TGGTGGCTACGACGGGATT
B11: UGGUUGG (DNA:RNA)
RNA: B1 RNA with A25U, A26G, A27G, A29U, A30G, A31G
DNA 1: CAATCTGAATTCCGGTCTCCC
DNA 2: TGGTGGCTACGACGGGATT
B12: UGGGGGU (DNA:RNA)
RNA: B5 RNA with G25U, U26G, C28G, C30G, C31U
DNA 1: CAATCTGAATTCCGGTCTCCC
DNA 2: TGGTGGCTACGACGGGATT

Changes are numbered by the printed parent chain; changes in the protein carry UniProt numbers. In all, about 16,000 sequences were measured (“ka relative to ugcaugu”: median about 0.0091, highest 2% from about 0.032 on). The list comes from a sample in which the highest values are over-represented; it also holds similar and randomly drawn sequences.

The target of the test is T1, RBFOX1 RRM. In words: EMSA; HiTS-Eq, 1 nM pool, 10 min; buffer printed only for the single-RNA assays: 10 mM Tris pH 7.5, 150 mM NaCl, 3.4 mM EDTA, 0.001% NP-40, 30 C. The note with it: tags: His6 N-terminal (pET28a); label: 5' 32P. A digest of the protocol: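 Purified wild-type or mutant RbFox RRM at increasing concentrations was equilibrated with 1 nM of 5′-radiolabelled RNA carrying 7 randomized nucleotides for 10 min in 50 µL. Unbound RNA was separated by 8% native PAGE and sequenced. Relative association constants came from read-count changes of each RNA species compared with the control reaction, normalised to the cognate motif.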
(In EMSA bound probe runs differently from free probe, usually more slowly.)
With B1, the binding signal is 0.000652 KA relative to UGCAUGU. For B2 the value was 0.00527 KA relative to UGCAUGU; for B3, 0.0184 KA relative to UGCAUGU. For the molecule B4, the binding signal was 0.00978 KA relative to UGCAUGU. For the molecule B5, the binding signal is 0.0184 KA relative to UGCAUGU.

For B6, the binding signal was 0.00764 KA relative to UGCAUGU. For B7 the value was 0.018 KA relative to UGCAUGU; for B8, 0.0256 KA relative to UGCAUGU; for B9, 0.0455 KA relative to UGCAUGU. With B10, the binding signal was 0.036 KA relative to UGCAUGU. As for B11, the figure is 0.0294 KA relative to UGCAUGU. For B12 the value was 0.0229 KA relative to UGCAUGU.

The record behind these values is paper PMC9911399, “Two distinct binding modes provide the RNA-binding protein RbFox with extraordinary sequence specificity”.
